The values below come from PubChem BioAssay.

One may read the inhibition as the relative decrease from the control value, in per cent.

A number with no mark means an inactive call. For some of these results: Measured potencies and affinities stand elsewhere. Activity calls are given as the source filed them. Unless noted, no rule for the calls is given here.

Assay [1] can be described thus: antimalarial activity against Dd2 strain (AID 2302;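 active = growth inhibition above 50% at the single 2 µM test dose, taken to imply half-maximal potency below 2 µM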;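 also: 0% = DMSO untreated growth and 100% = chloroquine plus artemisinin killed control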). The note with it: P. falciparum Dd2 in RBCs, LDH growth readout, 72 h; at 2 µM; active compounds read high.
A short description of assay [2]: human hepatoma cell viability loss – ATP luminescence, cytotoxicity control for P. falciparum antimalarial project, primary screen (AID 2303;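 active = inhibition above 50%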;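 also: 0% = DMSO wells and 100% = digitonin-killed cells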). To be noted: HepG2 viability, 24-48 h, at 10 µM, active compounds read high.
Assay [3] addresses L-lactate dehydrogenase (Plasmodium falciparum (isolate CDC / Honduras)) (UniProt Q27743). Nature of the assay: PfLDH activity inhibition – cell lysate, 3D7 strain, counter-screen for P. falciparum growth inhibition project (AID 2304).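 Also: 0% = vehicle and 100% = reference inhibitor.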 The note with it: P. falciparum 3D7 crude extract, LDH APAD/NBT absorbance; at 2 µM; active compounds read high.
Assay [4] is described as follows: inhibition of 3D7 malaria parasite growth – strain 3D7 (AID 2306).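 Also: 0% = DMSO wells and 100% = chloroquine plus artemisinin control wells.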 To be noted: P. falciparum 3D7 erythrocytic growth, LDH absorbance, 72 h; at 2 µM; active compounds read high.
In assay [5] the target is Calcium-dependent protein kinase 1 (Plasmodium falciparum (isolate 3D7)) (UniProt P62344). Nature of the assay: PfCDPK1 kinase inhibitors, biochemical, TCAMS library (AID 1159585; cut-off not given, nearly all actives have IC50 up to about 0.98 µM;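 also: inhibitors leave more ATP so luminescence rises with inhibition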). The note with it: recombinant PfCDPK1, Kinase-Glo ATP depletion luminescence.
Assay [6] has as its target Plasmodium falciparum protein kinase 6 (PK6, PF3D7_1337100) (UniProt Q8IDW1). Nature of the assay: PfPK6 kinase inhibitors, biochemical, TCAMS library (AID 1159586). To be noted: recombinant PfPK6, Kinase-Glo ATP depletion luminescence. For orientation: In Kinase-Glo more light means more ATP remaining.
The target of assay [7] is Protein kinase 7 (PK7), Plasmodium falciparum 3D7 (PF3D7_0213400) (UniProt Q7YTF7). The assay can be described thus: inhibition of Plasmodium PK7 catalytic activity – biochemical, TCAMS antimalarial set, Kinase-Glo luminescence (AID 1159587). The note with it: recombinant PfPK7, Kinase-Glo ATP depletion luminescence.
Assay [8] addresses Calcium-dependent protein kinase 4 (Plasmodium falciparum (isolate 3D7)) (UniProt Q8IBS5). Nature of the assay: PfCDPK4 kinase inhibitors, biochemical, TCAMS library (AID 1159588; cut-off not given, nearly all actives have IC50 up to about 0.91 µM). To be noted: recombinant PfCDPK4, Kinase-Glo ATP depletion luminescence.

Calcium-dependent protein kinase 1 (Plasmodium falciparum (isolate 3D7)), sequence (P62344 whole entry, looked up): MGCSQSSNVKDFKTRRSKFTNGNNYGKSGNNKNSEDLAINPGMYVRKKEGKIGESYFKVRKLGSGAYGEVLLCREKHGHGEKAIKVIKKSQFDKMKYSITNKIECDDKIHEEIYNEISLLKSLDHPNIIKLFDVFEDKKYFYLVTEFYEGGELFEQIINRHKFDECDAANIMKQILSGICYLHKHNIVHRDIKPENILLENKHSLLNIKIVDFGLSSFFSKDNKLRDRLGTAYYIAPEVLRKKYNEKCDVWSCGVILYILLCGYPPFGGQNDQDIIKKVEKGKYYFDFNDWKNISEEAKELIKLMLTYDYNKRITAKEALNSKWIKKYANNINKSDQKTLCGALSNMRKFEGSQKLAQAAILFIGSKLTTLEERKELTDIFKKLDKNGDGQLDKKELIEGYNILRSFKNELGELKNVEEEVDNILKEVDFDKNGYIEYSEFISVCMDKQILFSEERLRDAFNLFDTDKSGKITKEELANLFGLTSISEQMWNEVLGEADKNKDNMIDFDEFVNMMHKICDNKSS
L-lactate dehydrogenase (Plasmodium falciparum (isolate CDC / Honduras)), sequence (Q27743 whole entry, looked up): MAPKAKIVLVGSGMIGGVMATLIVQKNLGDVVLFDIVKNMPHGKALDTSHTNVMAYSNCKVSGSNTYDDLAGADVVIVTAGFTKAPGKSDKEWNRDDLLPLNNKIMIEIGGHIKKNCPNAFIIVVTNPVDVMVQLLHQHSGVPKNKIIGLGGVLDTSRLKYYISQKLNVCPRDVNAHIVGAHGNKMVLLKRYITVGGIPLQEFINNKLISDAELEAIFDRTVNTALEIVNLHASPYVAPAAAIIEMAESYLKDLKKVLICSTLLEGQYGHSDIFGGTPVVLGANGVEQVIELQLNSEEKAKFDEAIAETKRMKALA
Plasmodium falciparum protein kinase 6 (PK6, PF3D7_1337100), sequence (Q8IDW1 1-305): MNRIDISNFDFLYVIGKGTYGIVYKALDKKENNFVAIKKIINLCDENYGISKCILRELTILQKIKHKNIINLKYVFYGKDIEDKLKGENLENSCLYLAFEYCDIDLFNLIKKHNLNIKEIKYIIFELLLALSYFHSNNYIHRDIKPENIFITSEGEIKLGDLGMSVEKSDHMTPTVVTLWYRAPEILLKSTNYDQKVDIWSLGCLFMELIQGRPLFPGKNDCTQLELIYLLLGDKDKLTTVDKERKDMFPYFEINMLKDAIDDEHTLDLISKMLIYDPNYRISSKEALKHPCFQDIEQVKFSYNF
Protein kinase 7 (PK7), Plasmodium falciparum 3D7 (PF3D7_0213400), sequence (Q7YTF7 1-343): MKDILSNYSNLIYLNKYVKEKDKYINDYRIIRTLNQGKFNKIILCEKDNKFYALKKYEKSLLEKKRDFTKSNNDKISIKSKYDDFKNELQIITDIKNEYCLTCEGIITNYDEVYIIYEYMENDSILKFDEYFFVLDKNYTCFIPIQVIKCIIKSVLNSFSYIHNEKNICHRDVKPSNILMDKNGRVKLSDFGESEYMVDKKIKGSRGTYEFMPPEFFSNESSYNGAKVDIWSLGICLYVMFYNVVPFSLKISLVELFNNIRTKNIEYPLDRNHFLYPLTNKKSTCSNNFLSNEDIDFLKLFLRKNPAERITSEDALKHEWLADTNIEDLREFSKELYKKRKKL
Calcium-dependent protein kinase 4 (Plasmodium falciparum (isolate 3D7)), sequence (Q8IBS5 whole entry, looked up): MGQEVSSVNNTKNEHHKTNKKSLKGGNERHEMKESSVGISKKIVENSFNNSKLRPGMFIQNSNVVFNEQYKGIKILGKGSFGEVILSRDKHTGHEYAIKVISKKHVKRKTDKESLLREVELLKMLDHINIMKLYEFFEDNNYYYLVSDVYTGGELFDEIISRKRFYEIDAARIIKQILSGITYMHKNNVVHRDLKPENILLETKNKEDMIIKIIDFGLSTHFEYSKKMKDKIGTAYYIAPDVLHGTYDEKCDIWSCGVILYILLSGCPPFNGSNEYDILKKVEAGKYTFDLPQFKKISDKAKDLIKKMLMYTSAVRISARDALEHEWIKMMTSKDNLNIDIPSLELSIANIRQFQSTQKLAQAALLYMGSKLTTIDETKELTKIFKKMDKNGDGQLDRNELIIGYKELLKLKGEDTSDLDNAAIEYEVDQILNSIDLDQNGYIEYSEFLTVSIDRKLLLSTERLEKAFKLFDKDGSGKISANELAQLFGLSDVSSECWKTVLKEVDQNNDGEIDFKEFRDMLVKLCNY

Take `c1ccc(-c2[nH]c3ccccc3c2CN2CCC(N3CCCCC3)CC2)nc1`: the figures for the growth inhibition in assay [1] and in assay [4] were 82% (active) and 101% (active), respectively. The inhibition is 13% in assay [2] and -3% in assay [3]. Besides, the result in assay [5], in assay [6], in assay [7] and in assay [8] was inactive.

In the case of `NC(=O)COc1c(C2CCN(CCCCNC(=O)c3ccc(-c4ccc(Cl)cc4)c(O)c3)CC2)ccc2c1CCCC2`, the growth inhibition was 72% (active) in assay [1] and 101% (active) in assay [4]. The inhibition in assay [2] was 97% (active); in assay [3], 4%. The result in assay [5], in assay [6], in assay [7] and in assay [8] was inactive.

Regarding `O=[N+]([O-])c1ccc(-c2ccc(C=NNc3nc(Nc4ccccc4)nc(Nc4ccccc4)n3)o2)cc1`, the growth inhibition in assay [1] is 12%; in assay [4], 91% (active). Also, the figures for the inhibition in assay [2] and in assay [3] were -4% and 1%, respectively. For the same compound, the result in assay [5], in assay [6], in assay [7] and in assay [8] was inactive.

For the compound `COc1ccc(-c2cccc(NC(=O)c3ccc(Cl)cc3)c2)cc1CN1CCCN(C)CC1`, the growth inhibition in assay [1] is 95% (active); in assay [4], 101% (active). For the same compound, the inhibition is 29% in assay [2] and -8% in assay [3]. For the same compound, the result in assay [5], in assay [6], in assay [7] and in assay [8] was inactive.

For the compound `CS(=O)(=O)c1ccc(-c2cncc(Cl)n2)cc1`, the growth inhibition in assay [1] is 95% (active); in assay [4], 100% (active). For the same compound, the inhibition is 8% in assay [2] and 7% in assay [3]. The outcome in assay [5], in assay [6], in assay [7] and in assay [8] was inactive.

Regarding `Cc1cc(N2CCCC2)nc(Nc2ccc(NC(=O)Nc3ccccc3)cc2)n1`, the growth inhibition in assay [1] is 100% (active); in assay [4], 99% (active). Besides, the inhibition was 35% in assay [2] and 1% in assay [3]. Also, the outcome in assay [5], in assay [6], in assay [7] and in assay [8] was inactive.

On to `COc1ccc(-c2nc(NC(=O)Cc3cccc(OC)c3)sc2C)cc1`, for which the growth inhibition in assay [1] is 77% (active); in assay [4], 101% (active). For the same compound, the inhibition was 1% in assay [2] and -3% in assay [3]. Moreover, the outcome in assay [5], in assay [6], in assay [7] and in assay [8] was inactive.

For the compound `COc1ccc(NC(=O)[C@H](CC(C)C)Nc2cc(C)nc(NCCc3cccs3)n2)cc1`, the growth inhibition was 68% (active) in assay [1] and 100% (active) in assay [4]. In addition, the inhibition in assay [2] is 5%; in assay [3] it was 4%. Besides, the result in assay [5], in assay [6], in assay [7] and in assay [8] was inactive.

In the case of `CN(CC(=O)Nc1cc(C(F)(F)F)ccc1-n1cncn1)Cc1ccc2ccccc2c1`, the growth inhibition in assay [1] is 99% (active); in assay [4], 98% (active). Further, the inhibition is 18% in assay [2] and 3% in assay [3]. Moreover, the outcome in assay [5], in assay [6], in assay [7] and in assay [8] was inactive.

Regarding `Cc1cccc(C)c1C1CCN(CCCCNC(=O)c2cc3ccccc3[nH]2)CC1`, the results for the growth inhibition in assay [1] and in assay [4] were 18% and 90% (active), respectively. Also, the figures for the inhibition in assay [2] and in assay [3] were 46% and 4%, respectively. For the same compound, the result in assay [5], in assay [6], in assay [7] and in assay [8] was inactive.

As to `O=C(Cc1ccc(-n2cnnn2)cc1)N(Cc1cncn1Cc1cccc(C(F)(F)F)c1)CC1CC1`, the growth inhibition in assay [1] was -2%; in assay [4], 86% (active). The inhibition is -12% in assay [2] and 0% in assay [3]. For the same compound, the result in assay [5], in assay [6], in assay [7] and in assay [8] was inactive.

Regarding `CC(C)(C)c1cc(C(=O)Nc2ccc(C(=N)N)cc2)c(O)c(C(C)(C)C)c1`, the growth inhibition in assay [1] was 88% (active); in assay [4], 101% (active). For the same compound, the inhibition in assay [2] was 4%; in assay [3] it was -2%. Further, the outcome in assay [5], in assay [6], in assay [7] and in assay [8] was inactive.

For the compound `CCc1nc(N)nc(N)c1-c1ccc(C(C)C)cc1`, the growth inhibition was -4% in assay [1] and 92% (active) in assay [4]. For the same compound, the values for the inhibition in assay [2] and in assay [3] were 3% and 1%, respectively. Moreover, the outcome in assay [5], in assay [6], in assay [7] and in assay [8] was inactive.

Consider `Cc1cc(N(C)C)nc(Nc2ccc(NC(=O)c3ccc(Br)o3)cc2)n1`, for which the growth inhibition is 57% (active) in assay [1] and 101% (active) in assay [4]. Further, the inhibition in assay [2] is 1%; in assay [3], -2%. Besides, the result in assay [5], in assay [6], in assay [7] and in assay [8] was inactive.

Take `CC(C)NCc1ccc(-c2ccc(NC(=O)c3ccc(Cl)cc3)cc2)cc1`: the growth inhibition in assay [1] was 8%; in assay [4] it was 90% (active). The inhibition in assay [2] is 60% (active); in assay [3] it was 3%. In addition, the outcome in assay [5], in assay [6], in assay [7] and in assay [8] was inactive.

For `O=C(Nc1ccc(C(=O)OC[C@@H]2CCCN3CCCC[C@H]23)cc1)c1ccc([N+](=O)[O-])cc1`, the results for the growth inhibition in assay [1] and in assay [4] were 25% and 95% (active), respectively. Further, the results for the inhibition in assay [2] and in assay [3] were 5% and 2%, respectively. The outcome in assay [5], in assay [6], in assay [7] and in assay [8] was inactive.

Take `CN1CCN(c2nsc3ccc(-c4ccc(OCCN5CCCC5)cc4)cc23)CC1`: the growth inhibition in assay [1] is 99% (active); in assay [4], 102% (active). Also, the inhibition was 57% (active) in assay [2] and 6% in assay [3]. The result in assay [5], in assay [6], in assay [7] and in assay [8] was inactive.

Take `Cc1ccc(NC(=O)NC2CCN(c3ccnc4ccccc34)C2)cc1` (stereo not given): the growth inhibition in assay [1] was 48%; in assay [4] it was 99% (active). Further, the inhibition in assay [2] was 7%; in assay [3] it was 0%. Besides, the result in assay [5], in assay [6], in assay [7] and in assay [8] was inactive.

Turning to `Cc1cc(F)ccc1Nc1nc(N(C)c2ccccc2)c2cccc(O)c2n1`, the figures for the growth inhibition in assay [1] and in assay [4] were 81% (active) and 92% (active), respectively. Moreover, the inhibition was 38% in assay [2] and 2% in assay [3]. Further, the outcome in assay [5], in assay [6], in assay [7] and in assay [8] was inactive.

As to `Cc1ccc(Nc2nccc(NCC(O)c3cccc(F)c3)n2)cc1` (stereo not given), the growth inhibition was 26% in assay [1] and 95% (active) in assay [4]. In addition, the inhibition was 24% in assay [2] and -7% in assay [3]. The result in assay [5], in assay [6], in assay [7] and in assay [8] was inactive.
